# Compound activity: PubChem, National Center for Advancing Translational Sciences (NCATS)
# Shown are actives, neighbours in structure and some others; about 21% of the full set was active somewhere.
# Cycloheximide cs: counter-screen hit for Shiga toxin inhibitors, cycloheximide; max response, %; cell reporter, cycloheximide protein synthesis inhibition counterscreen; hit rate 12% among 300,000; in the data active means max response mostly above about 13%, no sharp cut-off; inactive means mostly below about 14%; further: read at 38.3 µM for the half of the compounds with a filed dose; 0% is about no effect
# Pf growth 48h: inhibits P. falciparum growth in the first generation, 48 h; P. falciparum luciferase growth in erythrocytes, 48 h; Potency, µM (top dose mostly 28.7 µM), for the others: at the top dose activity change, negative = inhibition, most hits filed as inhibitors; hit rate 5.9% among 310,000; further: potency means the concentration at half of the fitted maximal effect; on the % scale 0 is the no-effect control and ±100 the full control effect
#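 Luminescence readout; reporter = integrated firefly luciferase in P. falciparum. RBC culture at 2% hematocrit, 0.1% parasitemia final, 37 C/5% CO2; decreased signal taken as growth inhibition.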
# Shiga inhibitor: inhibitors of Shiga toxin in Vero cells. Vero cells, Shiga toxin protein synthesis inhibition reporter. inhibition, % at 38.7 µM. hit rate 9.2% among 290,000. AID 2315; in the data active means inhibition mostly above about 28%, no sharp cut-off; inactive means mostly below about 43%; further: 0% is about no effect
# Pf growth 96h: P. falciparum growth inhibition at 96 hours | P. falciparum luciferase reporter growth, 96 h | Potency, µM (series often up to 28.7 µM), inactives show at the highest dose activity change, negative = inhibition, hits mostly inhibitors | hit rate 6.9% among 320,000; further: potency means the concentration at half of the fitted maximal effect; on the % scale 0 is the no-effect control and ±100 the full control effect
#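 Readout is luminescence from an integrated firefly luciferase in P. falciparum. Red cells, 2% hematocrit and 0.05% parasitemia final, were cultured with compound through two parasite generations (96 hours) at 37 C, 5% CO2.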
# * = called active by the depositor; ? = inconclusive; . = not tested or not shown; [ ] = remark or other dose. Unless noted, the call rests on the fitted dose curve; in most records, active means well fitted inhibition curve with a large enough effect; inconclusive means small, poorly fitted or top-dose-only effect, or another doubt; inactive means no such curve, though single readings can be large or run the other way.
SMILES,Cycloheximide cs,Pf growth 48h,Shiga inhibitor,Pf growth 96h
O=C(O)c1ccc(CNS(=O)(=O)c2ccc3ccccc3c2)cc1,30,-20%,55*,-13%
O=C(NCC1CCCN(C(=O)c2cccc(C(F)(F)F)c2)C1)c1ccc(F)cc1 (stereo not drawn),16*,7%,11,?
COc1ccc(-c2c(C#N)c(N)nc3c2CCc2ccccc2-3)cc1OC,-2,2.3µM*,1,7.4µM*
O=C(Nc1cccc(-c2cccc(Cl)c2)c1)C1CCN(Cc2ccc(CO)o2)CC1,-2,-17%,-14,?
CCOc1ccccc1Nc1cc(C)c2cccc(C)c2n1,-1,59%,.,209%
COc1cc2c(cc1OC)CN(C(=O)/C=C/c1cc(OC)c(OC)c(OC)c1)CC2,4,2.6µM*,-5,4.7µM*
COCCn1c(C)cc(C(=O)CSc2nc3ccccc3c(=O)[nH]2)c1C,53*,10%,92*,0.29µM*
COc1ccc(N(CC(=O)NCc2ccc(C)cc2)S(=O)(=O)c2ccccc2[N+](=O)[O-])c(OC)c1,0,?,-2,0%
Clc1ccc2oc(-c3cccnc3)nc2c1,47*,143%,85*,.
CN(C)c1ccc(/C=C/c2cc[n+]([O-])cc2)cc1,42*,66%,172*,2.1µM*
COc1ccccc1N1CCN(C(=O)c2cc3c(s2)CCCCC3)CC1,2,?,-20,?
COc1ccc(C(=O)NC(=S)N(C)C2CCCCC2)cc1,36*,-11%,50*,12µM*
O=C(Nc1ccc(F)cc1)C1CCCO1 (stereo not drawn),2,12%,-9,13%
COC(=O)c1cc(CNC(=O)c2ccccc2OCc2c(C)noc2C)ccc1OC,-2,-6%,29,-10%
Cc1c(C(=O)NN)sc(=S)n1C,-1,34%,-11,-6%
Cc1nn(C(=O)c2ccco2)c(C)c1Br,-6,.,-22,.
CC1(C)N=C(N)N=C(N)N1c1cccc(C(=O)O)c1,16,-8%,6,.
COc1cccc(NC(=O)c2cnc[nH]2)c1,33*,64%,41*,0%
Cc1ccc(NS(=O)(=O)c2ccccc2)c(C)c1,-5,.,-6,.
CC(C)(C)/C(O)=C/c1nc2ccccc2oc1=O,4,39%,-7,8%
Cc1ccc(NC(=O)CSc2ccccc2NC(=O)c2ccccc2Cl)cc1Cl,18*,?,26,-2%
O=C1CSCN1c1ccc(Cl)cc1,7,1%,-1,27%
CCCCCCC1(C)NC(=S)N(c2ccccc2)N1 (stereo not drawn),7,3%,3,-1%
Cc1ccc2nc(SCC3CCCCO3)[nH]c2c1 (stereo not drawn),30*,-2%,44*,16%
COc1ccc(C2c3c(oc4ccc(Cl)cc4c3=O)C(=O)N2Cc2ccco2)cc1OC (stereo not drawn),-7,8%,-21,?
SMILES,Cycloheximide cs,Pf growth 48h,Shiga inhibitor,Pf growth 96h
O=C(NCc1ccc2c(c1)OCO2)c1ccc2c(c1)OCCO2,25,.,18*,18%
Cn1cccc1C(=O)C(=O)Nc1cc(Cl)cc(Cl)c1,8,103%,23,?
Cc1nc(Cl)sc1C(=O)Nc1ccc(C(F)(F)F)cc1,20*,11%,.,-15%
Cc1ccn2c(c1)nc(=S)n2C(=O)c1ccco1,39*,149%,74*,23%
COc1ccc(COC(=O)c2ccc(C)c(S(=O)(=O)N3CCOCC3)c2)cc1F,.,?,.,10µM*
CC(NC(=O)c1cc2ccccc2oc1=O)c1ccccc1 (stereo not drawn),20*,11%,47*,12µM*
O=C(NN=C1CCN(Cc2ccccc2)CC1)c1ccccc1,-2,16%,8,?
Cc1c(CCC(=O)O)c(=O)oc2c(C)c(OCc3cc4c(cc3Cl)OCO4)ccc12,-2,8%,-6,12%
Cc1ccc(C)c(NC(=S)NNC(=O)c2sccc2C)c1,29*,14%,121*,7%[5.75 µM]
O=C(NNc1ccccc1[N+](=O)[O-])Nc1ccccc1,15,26%,-5,.
Cc1ccc(C(=O)OCC(=O)NCc2cccc(Cl)c2)cc1S(=O)(=O)N1CCCCC1,.,?,.,-20%
CCc1c(C)nc2cc(-c3ccc(OC)c(OC)c3)nn2c1NCC1CC1,24,.,26,?
Nc1ccc(N=Nc2ccccc2)c2ccccc12,22*,3%,22,64%
COc1ccc(/C=C2\OC(=S)N(C)C2=O)cc1,11*,8%,23,?
C=CCN(CC=C)C(=O)CN1C(=O)NC(c2ccccc2)(c2ccccc2)C1=O,2,0%,-2,-6%
Cc1cc(C)c(NC(=O)CNC(=O)COC(=O)CNC(=O)c2ccc(Cl)cc2Cl)c(C)c1,.,4%,.,33%
CCC(=O)c1ccc(N2CCN(C(=O)c3ccccc3)CC2)c(F)c1,-2,-16%,21,30%
CCOc1ccc(NC(=O)c2ccc(OC)cc2)cc1,43*,30%,61*,?
CCOc1ccc(N2C(N)=NC(N)=NC2(C)C)cc1,-4,0.13µM*,-14,10%
O=C(Nc1nc(-c2cccs2)cs1)c1cccc(S(=O)(=O)N2CCCCC2)c1,18*,?,17,?
CC(=O)OC/C=C(\C)CCC=C(C)C,.,?,.,50%
O=C(NCC1CC1)c1cc([N+](=O)[O-])cc([N+](=O)[O-])c1,-6,9%[0.00184 µM],-3,20%
CCCCn1c(N)c(N(CCOC)C(=O)CN(C)S(=O)(=O)c2ccc(C)cc2)c(=O)[nH]c1=O,.,-1%,.,8%
COc1ccc(-n2c(Cc3cccn3C)nnc2SCC(=O)NCCc2ccccc2)cc1,-2,?,6,2%
COc1ccc(C)cc1NC(=O)Nc1ccc(C(=O)N2CCCC2)cc1,14*,24%,48*,35%
COC(=O)c1ccc(C)c(NC(=O)CCSc2ccccc2)c1,9,3%,-3,1%
